{"source": "ChEMBL document CHEMBL2218924", "about": "“A broad activity screen in support of a chemogenomic map for kinase signalling research and drug discovery” (Biochem J, 2013)", "key": {"[1]": {"target": "Tyrosine-protein kinase SYK (Homo sapiens) (UniProt P43405)", "conditions": "at 10 µM"}, "[2]": {"target": "T1, Mitogen-activated protein kinase kinase kinase 7 (Homo sapiens) (UniProt O43318)", "T1 sequence (whole entry)": "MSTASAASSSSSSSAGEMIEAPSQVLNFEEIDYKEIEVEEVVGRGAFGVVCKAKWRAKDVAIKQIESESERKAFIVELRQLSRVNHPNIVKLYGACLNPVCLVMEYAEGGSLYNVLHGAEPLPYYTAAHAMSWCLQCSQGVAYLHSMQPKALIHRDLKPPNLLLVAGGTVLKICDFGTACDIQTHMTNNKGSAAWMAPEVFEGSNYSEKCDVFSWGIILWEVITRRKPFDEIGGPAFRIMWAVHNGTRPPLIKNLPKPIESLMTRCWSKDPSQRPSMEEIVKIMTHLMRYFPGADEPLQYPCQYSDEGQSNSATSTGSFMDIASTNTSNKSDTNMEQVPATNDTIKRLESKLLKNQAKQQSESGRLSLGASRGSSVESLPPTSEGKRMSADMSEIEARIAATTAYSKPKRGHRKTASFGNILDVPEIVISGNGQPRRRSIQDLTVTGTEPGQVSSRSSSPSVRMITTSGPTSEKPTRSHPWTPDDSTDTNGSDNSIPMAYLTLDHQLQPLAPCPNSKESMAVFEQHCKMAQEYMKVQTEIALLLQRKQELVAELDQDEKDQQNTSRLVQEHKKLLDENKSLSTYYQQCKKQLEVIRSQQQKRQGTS", "conditions": "at 10 µM"}, "[3]": {"target": "T2, Serine/threonine-protein kinase TAO1 (Homo sapiens) (UniProt Q7L7X3)", "T2 sequence (whole entry)": "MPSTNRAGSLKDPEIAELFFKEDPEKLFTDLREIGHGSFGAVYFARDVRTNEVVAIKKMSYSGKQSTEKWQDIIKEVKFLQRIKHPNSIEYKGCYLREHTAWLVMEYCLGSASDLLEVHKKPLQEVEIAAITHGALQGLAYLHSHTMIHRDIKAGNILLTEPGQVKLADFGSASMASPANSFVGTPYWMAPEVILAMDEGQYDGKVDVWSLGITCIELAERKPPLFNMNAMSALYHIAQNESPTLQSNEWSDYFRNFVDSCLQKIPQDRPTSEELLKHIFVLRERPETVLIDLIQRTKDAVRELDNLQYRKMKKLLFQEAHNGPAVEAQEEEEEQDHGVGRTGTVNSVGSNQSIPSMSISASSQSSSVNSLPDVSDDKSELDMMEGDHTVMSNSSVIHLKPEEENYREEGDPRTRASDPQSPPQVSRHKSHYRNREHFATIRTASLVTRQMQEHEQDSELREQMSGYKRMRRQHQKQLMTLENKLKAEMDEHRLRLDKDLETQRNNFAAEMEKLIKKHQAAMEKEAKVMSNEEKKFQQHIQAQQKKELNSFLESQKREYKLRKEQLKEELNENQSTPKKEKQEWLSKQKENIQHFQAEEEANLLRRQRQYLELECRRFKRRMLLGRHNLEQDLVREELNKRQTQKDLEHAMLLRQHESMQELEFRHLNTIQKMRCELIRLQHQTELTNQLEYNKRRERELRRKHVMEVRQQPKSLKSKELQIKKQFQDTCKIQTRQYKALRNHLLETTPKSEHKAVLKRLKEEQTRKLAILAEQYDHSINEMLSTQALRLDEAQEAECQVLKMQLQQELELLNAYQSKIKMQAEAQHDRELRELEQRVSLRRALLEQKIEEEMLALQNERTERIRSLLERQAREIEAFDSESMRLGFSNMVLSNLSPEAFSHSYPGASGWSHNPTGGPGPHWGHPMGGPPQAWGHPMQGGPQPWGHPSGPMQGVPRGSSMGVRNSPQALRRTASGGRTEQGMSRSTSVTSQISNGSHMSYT", "conditions": "at 1 µM"}, "[4]": {"target": "T2, Serine/threonine-protein kinase TAO1 (Homo sapiens)", "conditions": "at 10 µM"}, "[5]": {"target": "T3, Serine/threonine-protein kinase TAO2 (Homo sapiens) (UniProt Q9UL54)", "T3 sequence (whole entry)": "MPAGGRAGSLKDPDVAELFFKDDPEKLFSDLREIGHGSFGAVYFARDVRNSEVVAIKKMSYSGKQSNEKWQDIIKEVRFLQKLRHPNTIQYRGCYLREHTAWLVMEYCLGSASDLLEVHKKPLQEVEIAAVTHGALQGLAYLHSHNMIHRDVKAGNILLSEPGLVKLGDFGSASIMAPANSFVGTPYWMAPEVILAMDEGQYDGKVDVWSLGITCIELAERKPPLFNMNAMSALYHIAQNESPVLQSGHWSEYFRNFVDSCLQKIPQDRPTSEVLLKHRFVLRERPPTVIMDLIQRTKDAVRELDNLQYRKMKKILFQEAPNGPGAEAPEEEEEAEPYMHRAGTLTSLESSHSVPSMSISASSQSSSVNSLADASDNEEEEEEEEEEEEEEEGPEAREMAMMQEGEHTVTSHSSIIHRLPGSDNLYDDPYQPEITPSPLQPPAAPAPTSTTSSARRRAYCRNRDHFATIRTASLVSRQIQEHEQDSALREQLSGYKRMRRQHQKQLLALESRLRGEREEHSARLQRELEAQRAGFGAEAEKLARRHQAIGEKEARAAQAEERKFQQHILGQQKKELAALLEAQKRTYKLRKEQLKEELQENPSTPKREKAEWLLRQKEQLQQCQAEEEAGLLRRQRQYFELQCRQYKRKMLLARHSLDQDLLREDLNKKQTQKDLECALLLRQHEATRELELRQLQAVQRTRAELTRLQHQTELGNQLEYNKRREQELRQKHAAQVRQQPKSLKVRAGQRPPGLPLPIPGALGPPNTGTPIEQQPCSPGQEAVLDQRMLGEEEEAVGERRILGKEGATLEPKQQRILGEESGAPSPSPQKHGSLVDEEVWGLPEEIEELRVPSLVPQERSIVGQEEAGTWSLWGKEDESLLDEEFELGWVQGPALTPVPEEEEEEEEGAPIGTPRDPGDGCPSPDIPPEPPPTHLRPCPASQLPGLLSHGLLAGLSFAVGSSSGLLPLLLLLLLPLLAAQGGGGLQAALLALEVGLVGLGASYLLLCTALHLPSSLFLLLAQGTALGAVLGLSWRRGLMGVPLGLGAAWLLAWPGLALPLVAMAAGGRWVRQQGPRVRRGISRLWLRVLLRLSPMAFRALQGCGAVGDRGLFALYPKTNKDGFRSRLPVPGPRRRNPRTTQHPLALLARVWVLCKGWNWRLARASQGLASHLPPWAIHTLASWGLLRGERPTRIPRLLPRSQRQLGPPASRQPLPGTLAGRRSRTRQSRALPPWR", "conditions": "at 1 µM"}, "[6]": {"target": "T3, Serine/threonine-protein kinase TAO2 (Homo sapiens)", "conditions": "at 10 µM"}, "[7]": {"target": "T4, Serine/threonine-protein kinase TAO3 (Homo sapiens) (UniProt Q9H2K8)", "T4 sequence (whole entry)": "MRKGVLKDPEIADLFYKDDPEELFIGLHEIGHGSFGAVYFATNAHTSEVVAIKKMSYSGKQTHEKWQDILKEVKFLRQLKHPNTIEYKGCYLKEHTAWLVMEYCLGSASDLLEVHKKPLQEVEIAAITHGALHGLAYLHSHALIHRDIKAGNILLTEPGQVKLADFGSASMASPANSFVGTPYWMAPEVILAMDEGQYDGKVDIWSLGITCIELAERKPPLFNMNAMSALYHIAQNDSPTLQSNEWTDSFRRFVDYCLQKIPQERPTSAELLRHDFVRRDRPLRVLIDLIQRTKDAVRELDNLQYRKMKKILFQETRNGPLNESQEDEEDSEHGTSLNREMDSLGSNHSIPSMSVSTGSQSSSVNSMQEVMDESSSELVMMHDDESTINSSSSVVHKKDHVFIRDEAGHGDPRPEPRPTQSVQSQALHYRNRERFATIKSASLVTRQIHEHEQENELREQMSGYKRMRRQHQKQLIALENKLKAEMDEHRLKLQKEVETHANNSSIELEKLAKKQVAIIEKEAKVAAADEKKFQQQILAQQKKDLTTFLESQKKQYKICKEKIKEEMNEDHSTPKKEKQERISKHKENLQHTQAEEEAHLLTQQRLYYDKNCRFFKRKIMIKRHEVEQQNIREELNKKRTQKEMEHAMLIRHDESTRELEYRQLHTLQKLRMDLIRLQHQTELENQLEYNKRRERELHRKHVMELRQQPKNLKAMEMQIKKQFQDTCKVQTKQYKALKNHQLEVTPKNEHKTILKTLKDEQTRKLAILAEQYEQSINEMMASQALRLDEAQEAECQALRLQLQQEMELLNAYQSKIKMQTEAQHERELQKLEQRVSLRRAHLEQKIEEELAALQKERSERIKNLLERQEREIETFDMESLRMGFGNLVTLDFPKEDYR", "conditions": "at 1 µM"}, "[8]": {"target": "T4, Serine/threonine-protein kinase TAO3 (Homo sapiens)", "conditions": "at 10 µM"}, "[9]": {"target": "T5, Serine/threonine-protein kinase TBK1 (Homo sapiens) (UniProt Q9UHD2)", "T5 sequence (whole entry)": "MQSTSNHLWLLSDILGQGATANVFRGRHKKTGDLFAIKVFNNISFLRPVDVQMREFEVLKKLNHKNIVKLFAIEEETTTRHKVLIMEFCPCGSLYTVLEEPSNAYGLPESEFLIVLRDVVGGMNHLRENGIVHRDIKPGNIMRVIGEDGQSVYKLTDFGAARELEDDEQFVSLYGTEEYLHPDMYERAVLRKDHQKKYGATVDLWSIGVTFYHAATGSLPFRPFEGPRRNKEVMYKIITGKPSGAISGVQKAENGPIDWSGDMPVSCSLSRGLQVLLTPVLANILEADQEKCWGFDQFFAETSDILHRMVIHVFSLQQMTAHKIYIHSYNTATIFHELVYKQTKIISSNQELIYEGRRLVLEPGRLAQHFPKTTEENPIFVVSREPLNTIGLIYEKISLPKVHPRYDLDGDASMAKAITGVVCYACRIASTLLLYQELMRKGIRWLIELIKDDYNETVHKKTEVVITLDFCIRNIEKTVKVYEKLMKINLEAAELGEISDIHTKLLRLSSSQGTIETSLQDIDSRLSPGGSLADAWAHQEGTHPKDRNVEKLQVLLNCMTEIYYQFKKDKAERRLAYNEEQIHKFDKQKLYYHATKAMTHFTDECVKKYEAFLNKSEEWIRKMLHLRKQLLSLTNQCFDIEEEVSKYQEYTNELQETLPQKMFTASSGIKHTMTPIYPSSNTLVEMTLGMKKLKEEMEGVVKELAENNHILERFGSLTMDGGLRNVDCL", "conditions": "at 1 µM"}}}
{"molecule": "CCCCc1c(-c2ccc(OC)cc2)[nH]c2nccnc12", "values": [{"measurement": "residual activity", "setting": "[1]", "value": 39, "unit": "%"}, {"measurement": "residual activity", "setting": "[2]", "value": 86, "unit": "%"}, {"measurement": "residual activity", "setting": "[3]", "value": 48, "unit": "%"}, {"measurement": "residual activity", "setting": "[4]", "value": 48, "unit": "%"}, {"measurement": "residual activity", "setting": "[5]", "value": 64, "unit": "%"}, {"measurement": "residual activity", "setting": "[6]", "value": 82, "unit": "%"}, {"measurement": "residual activity", "setting": "[7]", "value": 81, "unit": "%"}, {"measurement": "residual activity", "setting": "[8]", "value": 90, "unit": "%"}, {"measurement": "residual activity", "setting": "[9]", "value": 61, "unit": "%"}]}
